Where “and” joins values, the source holds several entries; their conditions need not be identical. Equal values may be shown once. Compounds without any hit were thinned out: in the full panel of roughly 79,000, 15% have a hit. Where a structure was tested more than once in an assay, its records may differ in their call. Calls of active or inactive are those of the source. Rule as the data show it: active = growth inhibition above about 70%; inactive = the rest.
Tests used:
[1] = NCI Yeast Anticancer Drug Screen. Data for the rad52 strain (AID 147);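 also: 0% = growth of vehicle-treated control cultures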; details: S. cerevisiae rad52 mutant growth inhibition, stronger effect = higher value
Method in brief: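 Compounds are applied to a genetically defined yeast strain lacking normal DNA damage repair, and inhibition of growth is expressed relative to cultures given vehicle only.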

[2] = NCI Yeast Anticancer Drug Screen. Data for the wt1 strain (AID 149);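 also: 0% = growth of vehicle-treated wt1 cultures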; details: S. cerevisiae wt1 strain (SPY 50644) growth inhibition, stronger effect = higher value
Method in brief: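 wt1 strain grown with compound or vehicle; inhibition taken from the growth difference.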

[3] = NCI Yeast Anticancer Drug Screen. Data for the rad50EPP+ strain (AID 151);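 also: 0% = growth of vehicle-treated control cultures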; details: S. cerevisiae rad50 mutant strain, stronger effect = higher value
Method in brief: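 Compounds were applied to the rad50EPP+ yeast strain, which bears a defined DNA repair alteration, and growth inhibition was determined relative to vehicle-treated cultures.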

[4] = NCI Yeast Anticancer Drug Screen. Data for the mgt1 strain (AID 153); details: S. cerevisiae mgt1 mutant growth inhibition, stronger effect = higher value
Method in brief: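 Strain: mgt1 yeast, one of a set carrying defined DNA damage repair or cell cycle control alterations. Compound-treated growth compared with vehicle.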

[5] = NCI Yeast Anticancer Drug Screen. Data for the rad50 strain (AID 155);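 also: 0% = growth of vehicle-only cultures of the same strain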; details: S. cerevisiae rad50 strain growth inhibition, stronger effect = higher value
Method in brief: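 DNA repair mutant yeast, compound exposure, growth read-out; inhibition is taken relative to vehicle.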

[6] = NCI Yeast Anticancer Drug Screen. Data for the mec2-1 strain (AID 157); details: S. cerevisiae mec2-1 strain, stronger effect = higher value
Method in brief: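 Strain: mec2-1 (DNA repair/cell cycle alteration). Compound exposure, then growth measured; inhibition expressed relative to vehicle.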

[7] = NCI Yeast Anticancer Drug Screen. Data for the rad14 strain (AID 159);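 also: 0% = growth of vehicle-treated control cultures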; details: S. cerevisiae rad14 strain growth inhibition, stronger effect = higher value
Method in brief: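 DNA repair-defective yeast, compound-exposed; % growth inhibition derived by comparison with vehicle-treated controls.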

[8] = NCI Yeast Anticancer Drug Screen. Data for the sgs1 mgt1 strain (AID 161);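 also: 0% = growth of cultures given vehicle only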; details: S. cerevisiae sgs1 mgt1 strain, stronger effect = higher value
Method in brief: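 Test agents were incubated with a DNA-repair-mutant yeast strain. Growth was then read and compared against vehicle-treated controls.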

[9] = NCI Yeast Anticancer Drug Screen. Data for the CLN2oe strain (AID 163);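 also: 0% = growth of vehicle-only control cultures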; details: S. cerevisiae CLN2oe strain, stronger effect = higher value
Method in brief: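 Growth of a genetically modified yeast strain is measured after compound exposure and compared with cultures given vehicle alone.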

[10] = NCI Yeast Anticancer Drug Screen. Data for the cln2 rad14 strain (AID 165);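 also: 0% = growth equal to vehicle treated cultures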; details: S. cerevisiae cln2 rad14 strain, stronger effect = higher value
Method in brief: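 Compounds are applied to the cln2 rad14 yeast strain, and growth is then compared with that of vehicle-treated cultures to give inhibition.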

[11] = NCI Yeast Anticancer Drug Screen. Data for the bub3 strain (AID 167); details: S. cerevisiae bub3 mutant strain, stronger effect = higher value
Method in brief: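 In this screen, a yeast mutant lacking normal mitotic checkpoint function is challenged with compound. Relative growth versus vehicle gives the inhibition value.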

[12] = NCI Yeast Anticancer Drug Screen. Data for the wt2 strain (AID 169);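 also: 0% = growth of vehicle-treated yeast cultures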; details: S. cerevisiae wt2 strain growth inhibition, stronger effect = higher value
Method in brief: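 This strain belongs to a panel of yeast strains with defined genetic alterations in DNA damage repair or cell cycle control. Compounds are applied, and growth inhibition is measured against vehicle-treated cultures.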

[13] = NCI Yeast Anticancer Drug Screen. Data for the mlh1 strain (AID 171);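 also: 0% = growth of vehicle-treated control cultures of the same strain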; details: S. cerevisiae mlh1 strain growth inhibition, stronger effect = higher value
Method in brief: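 Growth of the mutant yeast strain after compound exposure, expressed as inhibition relative to vehicle-only controls.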

[14] = NCI Yeast Anticancer Drug Screen. Data for the sgs1 strain (AID 173);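 also: 0% = growth of vehicle-only control cultures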; details: S. cerevisiae sgs1 mutant, stronger effect = higher value
Method in brief: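 Growth of a yeast strain bearing a defined genetic alteration is measured after compound treatment. Inhibition is expressed relative to vehicle-only controls.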

[15] = NCI Yeast Anticancer Drug Screen. Data for the mlh1 rad18 strain (AID 175); details: S. cerevisiae mlh1 rad18 strain growth inhibition, stronger effect = higher value
Method in brief: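 Read-out is yeast growth inhibition, calculated against vehicle-only controls. The compound was applied to a strain engineered with DNA damage repair alterations.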

[16] = NCI Yeast Anticancer Drug Screen. Data for the rad18 strain (AID 177); details: S. cerevisiae rad18 mutant growth inhibition, stronger effect = higher value
Method in brief: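 Growth of the mutant yeast strain after compound exposure, normalised to vehicle-only cultures.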

[17] = at 5.0 µM (retest, dose inferred, filed as 0.5)
[18] = at 50.0 µM (retest, dose inferred, filed as 5.0)

Measured: growth inhibition

CN(C)CCOC1(Cc2ccc(Cl)cc2Cl)CCC(C(C)(C)C)CC1 (stereo unspecified)
active: [1]; at 11.0 µM 99% and 98% | [1]; at 33.0 µM 99% | [1]; at 100.0 µM 99% and 97% | [2]; at 11.0 µM 98% and 86% | [2]; at 33.0 µM 99% | [2]; at 100.0 µM 100% and 99% | [3]; at 11.0 µM 91% and 94% | [3]; at 33.0 µM 98% and 92% | [3]; at 100.0 µM 99% | [4]; at 11.0 µM 99% | [4]; at 33.0 µM 100% and 99% | [4]; at 100.0 µM 100% and 99% | [5]; at 11.0 µM 99% | [5]; at 33.0 µM 99% | [5]; [18] 100% | [5]; at 50.0 µM 98.8% and 99.2% | [5]; at 100.0 µM 99% | [6]; at 11.0 µM 99% | [6]; at 33.0 µM 100% and 99% | [6]; [18] 100% | [6]; at 50.0 µM 99.5% | [6]; at 100.0 µM 100% and 99% | [7]; at 11.0 µM 99% | [7]; at 33.0 µM 99% | [7]; at 100.0 µM 100% and 99% | [8]; [18] 100% | [8]; at 50.0 µM 99.5% and 99.7% | [9]; at 11.0 µM 99% and 81% | [9]; at 33.0 µM 98% | [9]; at 100.0 µM 97% and 99% | [10]; [18] 100% | [10]; at 50.0 µM 99.1% and 97.9% | [11]; at 11.0 µM 99% and 98% | [11]; at 33.0 µM 99% and 98% | [11]; [18] 100% | [11]; at 50.0 µM 99.2% and 95.8% | [11]; at 100.0 µM 99% | [12]; at 11.0 µM 99% | [12]; at 33.0 µM 100% and 99% | [12]; at 100.0 µM 100% | [13]; at 11.0 µM 99% | [13]; at 33.0 µM 100% and 99% | [13]; at 100.0 µM 100% and 99% | [14]; at 11.0 µM 99% | [14]; at 33.0 µM 100% and 99% | [14]; at 100.0 µM 100% and 99% | [15]; [18] 100% and 99% | [15]; at 50.0 µM 99.5% and 99.4% | [16]; at 11.0 µM 99% and 98% | [16]; at 33.0 µM 99% | [16]; at 100.0 µM 99%
96% (active) and 68% (inactive): [15]; [17]
inactive: [1]; at 1.2 µM 1% and -3% | [1]; at 3.7 µM 1% and 0% | [2]; at 1.2 µM 0% and -4% | [2]; at 3.7 µM -4% and -6% | [3]; at 1.2 µM -9% and -10% | [3]; at 3.7 µM -50% and -53% | [4]; at 1.2 µM 0% and -3% | [4]; at 3.7 µM 14% and 19% | [5]; at 1.2 µM 1% and -4% | [5]; at 3.7 µM 3% | [5]; [17] 48% and 22% | [6]; at 1.2 µM -5% and -2% | [6]; at 3.7 µM -4% and 5% | [6]; [17] 49% and 21% | [7]; at 1.2 µM -3% and -1% | [7]; at 3.7 µM 11% and 18% | [8]; [17] 64% and 58% | [9]; at 1.2 µM -9% and -8% | [9]; at 3.7 µM -8% | [10]; [17] 40% and 16% | [11]; at 1.2 µM -8% and -3% | [11]; at 3.7 µM 0% and -2% | [11]; [17] 8% and 15% | [12]; at 1.2 µM -1% and -3% | [12]; at 3.7 µM 3% and 8% | [13]; at 1.2 µM 0% and -1% | [13]; at 3.7 µM 6% and 14% | [14]; at 1.2 µM -1% | [14]; at 3.7 µM 11% and 26% | [16]; at 1.2 µM 0% and -4% | [16]; at 3.7 µM 0% and -2%

Nc1n[n+]([O-])c2ccc(Cl)cc2[n+]1[O-]
inactive: [1]; at 1.2 µM 49% | [2]; at 1.2 µM 8% | [2]; at 3.7 µM 13% | [2]; at 11.0 µM 31% | [2]; at 33.0 µM 62% | [3]; at 1.2 µM 53% | [4]; at 1.2 µM 1% | [4]; at 3.7 µM 27% | [4]; at 11.0 µM 36% | [5]; at 1.2 µM 60% | [5]; [17] 65% | [6]; at 1.2 µM 9% | [6]; at 3.7 µM 22% | [6]; [17] 15% | [6]; at 11.0 µM 57% | [7]; at 1.2 µM 12% | [7]; at 3.7 µM 32% | [8]; [17] 48% | [9]; at 1.2 µM 6% | [9]; at 3.7 µM 32% | [9]; at 11.0 µM 55% | [10]; [17] 19% | [11]; at 1.2 µM 0% | [11]; at 3.7 µM 15% | [11]; [17] 24% | [11]; at 11.0 µM 44% | [12]; at 1.2 µM 8% | [12]; at 3.7 µM 30% | [12]; at 11.0 µM 57% | [13]; at 1.2 µM 15% | [13]; at 3.7 µM 38% | [14]; at 1.2 µM 18% | [14]; at 3.7 µM 55% | [15]; [17] 50% | [16]; at 1.2 µM 66%
active: [1]; at 3.7 µM 80% | [1]; at 11.0 µM 91% | [1]; at 33.0 µM 94% | [1]; at 100.0 µM 96% | [2]; at 100.0 µM 84% | [3]; at 3.7 µM 77% | [3]; at 11.0 µM 88% | [3]; at 33.0 µM 91% | [3]; at 100.0 µM 94% | [4]; at 33.0 µM 80% | [4]; at 100.0 µM 95% | [5]; at 3.7 µM 79% | [5]; at 11.0 µM 88% | [5]; at 33.0 µM 92% | [5]; [18] 95% | [5]; at 50.0 µM 96.8% | [5]; at 100.0 µM 94% | [6]; at 33.0 µM 83% | [6]; [18] 91% | [6]; at 50.0 µM 78% | [6]; at 100.0 µM 93% | [7]; at 11.0 µM 71% | [7]; at 33.0 µM 89% | [7]; at 100.0 µM 96% | [8]; [18] 91% | [8]; at 50.0 µM 93.2% | [9]; at 33.0 µM 84% | [9]; at 100.0 µM 95% | [10]; [18] 93% | [10]; at 50.0 µM 76.7% | [11]; at 33.0 µM 81% | [11]; [18] 93% | [11]; at 50.0 µM 82.8% | [11]; at 100.0 µM 90% | [12]; at 33.0 µM 85% | [12]; at 100.0 µM 95% | [13]; at 11.0 µM 70% | [13]; at 33.0 µM 93% | [13]; at 100.0 µM 96% | [14]; at 11.0 µM 78% | [14]; at 33.0 µM 91% | [14]; at 100.0 µM 95% | [15]; [18] 97% | [15]; at 50.0 µM 94.7% | [16]; at 3.7 µM 87% | [16]; at 11.0 µM 93% | [16]; at 33.0 µM 95% | [16]; at 100.0 µM 95%

C/C(=N\Nc1ccc([N+](=O)[O-])cc1[N+](=O)[O-])c1sc(-n2nc(-c3ccccc3)cc2-c2ccccc2)nc1C
inactive: [1]; at 1.2 µM -1% | [1]; at 3.7 µM 13% | [1]; at 11.0 µM 7% | [1]; at 33.0 µM 0% | [1]; at 100.0 µM 26% | [2]; at 1.2 µM -21% | [2]; at 3.7 µM -4% | [2]; at 11.0 µM -13% | [2]; at 33.0 µM -1% | [2]; at 100.0 µM -4% | [3]; at 1.2 µM 7% | [3]; at 3.7 µM 22% | [3]; at 11.0 µM 27% | [3]; at 33.0 µM 50% | [3]; at 100.0 µM 59% | [4]; at 1.2 µM 18% | [4]; at 3.7 µM 6% | [4]; at 11.0 µM 6% | [4]; at 33.0 µM 32% | [4]; at 100.0 µM 60% | [5]; at 1.2 µM -1% | [5]; at 3.7 µM 0% | [5]; [17] 25% | [5]; at 11.0 µM -15% | [5]; at 33.0 µM 4% | [5]; [18] 62% | [5]; at 100.0 µM 10% | [6]; at 1.2 µM 11% | [6]; at 3.7 µM 16%
active: [5]; at 50.0 µM 80%

— PubChem BioAssay (NCI)
